# Laboratory results: PubChem BioAssay (NCI)
# This is part of a sample that, as a whole, favours compounds with a hit. Of some 83,000 tested, about 20% had one in any assay.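 Assay: single dose, 48 h. Readout: percent growth (0 = no net growth; negative = cell death). Active: <10.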 A number with no mark means an inactive call. Calls of active or inactive are those of the source.
# Key:
# Test in all cases: NCI-60 one-dose screen, 48 h (100 = growth as untreated, 0 = no growth, -100 = all killed)
# [1] = system: NCI-H23 lung; settings: 10 µM unless noted
# [2] = system: NCI-H226 lung; settings: 10 µM unless noted
# [3] = system: NCI-H322M lung; settings: 10 µM unless noted
# [4] = system: HOP-62 NSCLC; settings: 10 µM unless noted
# [5] = system: NCI-H460 lung; settings: 10 µM unless noted
# [6] = system: HOP-92 NSCLC; settings: 10 µM unless noted
# [7] = system: A549/ATCC NSCLC; settings: 10 µM unless noted
# [8] = system: 786-0 renal; settings: 10 µM unless noted
# [9] = system: COLO 205 colon; settings: 10 µM unless noted
# [10] = system: DU-145 prostate; settings: 10 µM unless noted
# [11] = system: K-562 leukemia; settings: 10 µM unless noted
# [12] = system: MALME-3M melanoma; settings: 10 µM unless noted
# [13] = system: MDA-MB-231 breast; settings: 10 µM unless noted
# [14] = system: SF-268 CNS; settings: 10 µM unless noted
# [15] = system: SF-295 CNS; settings: 10 µM unless noted
# [16] = system: SF-539 CNS; settings: 10 µM unless noted
# [17] = system: UACC-257 melanoma; settings: 10 µM
# [18] = system: M14 melanoma; settings: 10 µM unless noted
# [19] = system: RXF 393 renal; settings: 10 µM unless noted
# [20] = system: NCI-H522 lung; settings: 10 µM unless noted
Structure (SMILES),growth [1],growth [2] [%],growth [3],growth [4],growth [5],growth [6],growth [7],growth [8],growth [9],growth [10],growth [11],growth [12],growth [13],growth [14],growth [15],growth [16],growth [17],growth [18],growth [19],growth [20] [%]
COc1ccc(-c2nnc(COc3ccc(NS(=O)(=O)c4ccc(OC)cc4)cc3F)o2)cc1,56.6%,57.9,83.6%,93.9%,77.8%,70.9%,62.8%,74.8%,70.6%,80.8%,55.8%,78.6%,82.7%,84.6%,67.8%,80.5%,74.9%,78.2%,–,–
O=C1NC(Cc2c[nH]c3ccccc23)C(=O)N1Cc1ccc(Cl)cc1 (centres undefined),107%,95.5,104%,103%,110%,85.8%,105%,110%,96.9%,116%,83.9%,105%,101%,106%,82.3%,106%,–,110%,116%,–
Cc1nn(-c2ccc(Cl)cc2)c(=O)n1CCOc1ccccc1Cl,91.6%,103,111%,75.2%,87.2%,78.4%,89.9%,93.7%,101%,110%,96.8%,103%,89.6%,106%,72.3%,108%,105%,98.8%,115%,–
O=S(=O)(NCCCNc1cc(-c2cn(-c3ccccc3)nc2-c2cccc(O)c2)ccn1)c1ccc(C(F)(F)F)cc1,43.9%,49.6,49.8%,50.9%,22.2%,29%,35.1%,-8.06% (active),-57.3% (active),60.8%,3.42% (active),22.7%,4.73% (active),44.1%,-3.81% (active),36.7%,–,23.5%,24.7%,–
O=C(/C=C/CN1CCOCC1)Nc1cc2c(Nc3cccc(Cl)c3F)ncnc2cc1OCCOC(F)F,85.4%,80.1,4.9% (active),70.5%,93%,18.9%,52.7%,53.4%,95.1%,49.5%,76%,64.4%,68.6%,65.2%,81.2%,81.4%,–,94.3%,68.4%,–
COc1cc(OC)c(C(=O)/C=C/c2ccc(C#N)cc2)c(OC)c1,20.1%,28.9,17.3%,13.6%,-3.34% (active),12.8%,7.11% (active),10.6%,9.97% (active),18.3%,9.68% (active),44.2%,22.2%,21%,8.32% (active),2.95% (active),30.8%,1.79% (active),15.9%,–
Cc1cc2c(C(C)C)c(O)c(O)c(C=NCCCCCCC(=O)O)c2c(O)c1-c1c(C)cc2c(C(C)C)c(O)c(O)c(C=NCCCCCCC(=O)O)c2c1O,21.8%,74.7,38.9%,39.3%,13.1%,13.8%,30.7%,38.2%,14.6%,51.3%,12.6%,62.8%,39.2%,36.2%,11.9%,23.1%,–,37%,34.2%,–
COc1cccc(-c2nc3sccn3c2-c2ccnc(NCCCNS(=O)(=O)c3ccccc3)n2)c1,36.1%,23.3,75.3%,119%,53.7%,56.5%,51.8%,62.6%,21.3%,52.1%,25.5%,36.4%,59.5%,62.7%,55%,70.4%,65.7%,25.2%,67.1%,–
Cc1nc2sccn2c1-c1csc(Nc2ccccc2Cl)n1,38.2%,57.7,64.4%,54.2%,–,60.9%,34.4%,55.3%,41.6%,68.2%,12.5%,56.2%,66.5%,71.3%,36.2%,52%,46%,36.9%,67.2%,41.9
OC1CC2c3ccccc3C1c1ccccc12 (centres undefined),101%,106,114%,108%,110%,96.2%,100%,98.9%,112%,117%,111%,110%,110%,105%,107%,108%,–,98.4%,111%,–
O=C(CCCn1c(=O)c2sc3ccccc3c2n2nnc(-c3ccccc3)c12)NCCc1cnc[nH]1,-20.4% (active),105,-13.7% (active),-59.8% (active),-44.1% (active),-54.5% (active),-45.7% (active),-77.7% (active),-36.8% (active),-68.8% (active),82.6%,-72.2% (active),-70.8% (active),-1.01% (active),8.37% (active),-82.8% (active),-44.4% (active),-78.6% (active),-46.2% (active),–
COc1ccc(-c2cn[nH]c2-c2cc(OC)c3c(c2)OCCO3)cc1,25.6%,57.1,50.7%,24%,4.65% (active),46.6%,30%,33%,-59.5% (active),9.03% (active),9.59% (active),97.9%,17.1%,25.1%,28.7%,-34.3% (active),75%,10.6%,-14% (active),–
COc1ccc2c(c1)NC(=O)CN2c1nc(NC2CC2)nc2ccccc12,12.4%,65.7,40.7%,31.7%,2.27% (active),3.22% (active),20.8%,19.6%,-18.9% (active),0.326% (active),8.2% (active),70.3%,14.9%,21.9%,0.0109% (active),-15% (active),–,6.86% (active),39.2%,–
CC(C(=O)n1cc(-c2ccccc2)c(-c2ccccc2)c1)c1ccccc1 (centres undefined),101%,104,110%,95.4%,104%,90.5%,88.7%,98%,122%,113%,104%,108%,108%,118%,91.9%,104%,95.3%,108%,112%,–
CCSc1nnc(NC(=O)Cc2ccc(Cl)cc2)s1,99.1%,104,112%,102%,123%,89.4%,106%,100%,108%,105%,89.4%,105%,114%,110%,98.3%,97.4%,–,107%,20.6%,–
Nc1c(C(=O)Nc2cccc(C(F)(F)F)c2)sc2nc3c(cc12)CCCCC3,3.46% (active),11.3,-5.26% (active),3.07% (active),10.3%,17.5%,-18.4% (active),-62.8% (active),65.1%,44.1%,36.9%,-20.4% (active),-29.5% (active),25.8%,11.7%,-63.3% (active),18.6%,49.6%,-20.7% (active),–
COc1ccc(C2=NN(c3ccc(S(N)(=O)=O)cc3)C(c3cn(-c4ccccc4)nc3-c3ccc(Cl)cc3)C2)cc1 (centres undefined),93.9%,101,94.4%,95.3%,89%,110%,74.6%,105%,93.7%,95.2%,66.9%,–,93.5%,85.6%,93.1%,102%,95.4%,83.9%,97.3%,–
